From the supplement of paper PMC6992640
Structures can show the parent of a compound that is named as a salt. ± gives the standard deviation of the averaged measurements.

Assays:
Assay in all cases: cell viability (% of vehicle); higher = less cytotoxic
HCI01 [1] = cells of a triple-negative basal-like breast cancer xenograft; conditions: 1 µM; 72 h
UCD52 [2] = cells of a triple-negative basal-like breast cancer xenograft; conditions: 1 µM; 72 h
WHIM2 [3] = cells of a triple-negative basal-like breast cancer xenograft; conditions: 1 µM; 72 h
WHIM30 [4] = cells of a triple-negative basal-like breast cancer xenograft; conditions: 1 µM; 72 h
HCI01 [5] = conditions: 10 µM; 72 h
HCI03 = cells of an ER-positive luminal breast cancer xenograft; conditions: 10 µM; 72 h
HCI09 = cells of a triple-negative luminal androgen receptor type breast cancer xenograft; conditions: 10 µM; 72 h
HCI11 = cells of an ER-positive luminal breast cancer xenograft; conditions: 10 µM; 72 h
HCI13 = cells of an ER-positive luminal breast cancer xenograft; conditions: 10 µM; 72 h
HCI16 = cells of a triple-negative basal-like breast cancer xenograft; conditions: 10 µM; 72 h
UCD52 [6] = conditions: 10 µM; 72 h
WHIM2 [7] = conditions: 10 µM; 72 h
WHIM30 [8] = conditions: 10 µM; 72 h

| Compound | cell viability (HCI01 [1]) | cell viability (UCD52 [2]) | cell viability (WHIM2 [3]) | cell viability (WHIM30 [4]) | cell viability (HCI01 [5]) | cell viability (HCI03) | cell viability (HCI09) | cell viability (HCI11) | cell viability (HCI13) | cell viability (HCI16) | cell viability (UCD52 [6]) | cell viability (WHIM2 [7]) | cell viability (WHIM30 [8]) |
| --- | --- | --- | --- | --- | --- | --- | --- | --- | --- | --- | --- | --- | --- |
| CNC(=O)c1cc(Oc2ccc(NC(=O)Nc3ccc(Cl)c(C(F)(F)F)c3)cc2)ccn1 [Sorafenib] | 107 | 67.7 | 92.6 | 78 | 43.2 ± 12 | 89.2 | 25.2 ± 2.9 | 52.4 | 33.2 ± 5.5 | 41.1 | 46 ± 1.8 | 42.7 ± 5.5 | 37 ± 2.4 |
| Clc1ccc(COC(Cn2ccnc2)c2ccc(Cl)cc2Cl)cc1.O=[N+]([O-])O (configuration not stated) [Econazole nitrate] | 101 | 92 | 115 | 92.7 | 33.7 ± 2 | 88.1 | 27.3 ± 11 | 116 | 36.3 ± 1.7 | 105 | 54 ± 2.1 | 45.3 ± 14 | 90.6 ± 24 |
| Cc1c(-c2ccc(O)cc2)n(Cc2ccc(OCCN3CCCCCC3)cc2)c2ccc(O)cc12.Cl [Bazedoxifene HCl] | 120 | 94.2 | 89.7 | 91.6 | 56.4 ± 32 | 41.6 | 21.6 ± 0.65 | 73.9 | 38 ± 6.1 | 114 | 45.6 ± 2.9 | 53.2 ± 6.3 | 83.1 ± 1.6 |
| C#Cc1cccc(Nc2ncnc3cc(OCCOC)c(OCCOC)cc23)c1.Cl [Erlotinib Hydrochloride] | 63.1 | 68.3 | 50.1 | 80.5 | 75.1 ± 35 | 50 | 59 ± 12 | 104 | 69.8 ± 5.8 | 100 | 52.4 ± 1.8 | 48 ± 8.3 | 84.5 ± 5.2 |
| CC1(C)Cc2c(-c3ccccc3)c(-c3ccc(Cl)cc3)c(CC(=O)O)n2C1 [Licofelone] | 125 | 103 | 90.3 | 97.1 | 46.1 ± 16 | 99.4 | 31.5 ± 2.2 | 90.2 | 84.6 ± 0.91 | 89.5 | 86.3 ± 4 | 47.3 ± 7 | 88.4 ± 11 |
| CN(C(=O)CN(CCO)CC(=O)N(C)C(C)(C)Cc1ccccc1)C(C)(C)Cc1ccccc1 [Oxethazaine] | 87.3 | 93.6 | 88.5 | 88.4 | 96.6 ± 4.3 | 55.9 | 69.4 ± 40 | 87.9 | 45.7 ± 12 | 83.1 | 39.3 ± 4.8 | 43.2 ± 9.4 | 96.4 ± 9.4 |
| CC(C)(C)Cn1c(N)nc2ccc(-c3[nH]c(C(C)(C)C)nc3-c3ccc(F)cc3)nc21.CS(=O)(=O)O.CS(=O)(=O)O | 67.7 | 46.4 | 65.4 | 61.1 | 58.4 ± 4.5 | 54.2 | 36.8 ± 15 | 81 | 58.7 ± 0.99 | 72.3 | 36.7 ± 1.6 | 39.5 ± 3.9 | 64.2 ± 9.7 |
| COC(=O)C1=C(C)NC(C)=C(C(=O)OC2CCCN(Cc3ccccc3)C2)C1c1cccc([N+](=O)[O-])c1.Cl (configuration not stated) [Benidipine HCl] | 96.3 | 88.8 | 105 | 93.7 | 82.1 ± 16 | 68.3 | 27.9 ± 14 | 83.2 | 36.2 ± 7.7 | 87.5 | 51.4 ± 7.1 | 31.1 ± 6.1 | 64 ± 4.1 |
| CCCCCCCCc1ccc(CCC(N)(CO)CO)cc1.Cl [Fingolimod (FTY720)] | 97.7 | 87.9 | 92.2 | 84.3 | 28.9 ± 5.8 | 53.9 | 18.8 ± 3.1 | 33.8 | 52.3 ± 9.9 | 49.1 | 25.6 ± 1.3 | 77.9 ± 3.2 | 82.5 ± 15 |
| Cc1nc(Nc2ncc(C(=O)Nc3c(C)cccc3Cl)s2)cc(N2CCN(CCO)CC2)n1 | 78.6 | 39.7 | 67.7 | 55.6 | 59.7 ± 21 | 53.7 | 53.2 ± 2.6 | 60.3 | 40.2 ± 3.5 | 40.5 | 39.3 ± 3.5 | 39.3 ± 3.4 | 57.8 ± 1.2 |
| Cl.OC(CNCC(O)C1CCc2cc(F)ccc2O1)C1CCc2cc(F)ccc2O1 (configuration not stated) [Nebivolol] | 91.1 | 92.3 | 91.5 | 103 | 75.3 ± 2.5 | 87.2 | 86.8 ± 8.1 | 87.2 | 94.2 ± 18 | 64.9 | 38.43 ± 0.34 | 40.5 ± 9.2 | 81 ± 2.3 |
| Cc1c(Cl)cccc1Nc1ccccc1C(=O)O [Tolfenamic Acid] | 95.9 | 102 | 106 | 92.6 | 100 ± 30 | 118 | 80.6 ± 9.7 | 91.9 | 71.1 ± 33 | 103 | 70.7 ± 3.2 | 41.7 ± 14 | 77.7 ± 3.3 |
| Cl.O.O=C1Cc2cc(CCN3CCN(c4nsc5ccccc45)CC3)c(Cl)cc2N1 [Ziprasidone hydrochloride monohydrate] | 88.5 | 94.7 | 94.5 | 94.6 | 33.4 ± 14 | 64.9 | 21.8 ± 4.9 | 36 | 47.8 ± 5.2 | 27.2 | 25 ± 1.1 | 35.8 ± 1.7 | 35.7 ± 5.9 |
| CCc1oc2ccccc2c1C(=O)c1cc(Br)c(O)c(Br)c1 [Benzbromarone] | 88.4 | 92.9 | 102 | 88.3 | 65.9 ± 49 | 103 | 33.8 ± 25 | 98 | 128 ± 29 | 97 | 76 ± 7.4 | 40.1 ± 12 | 95.1 ± 20 |
| Cn1cnc2c(F)c(Nc3ccc(Br)cc3F)c(C(=O)NOCCO)cc21 | 71.6 | 59.9 | 80.7 | 69.9 | 84.1 ± 12 | 90.7 | 65.6 ± 13 | 76.4 | 70.9 ± 7.1 | 79.6 | 59.8 ± 8.5 | 55.2 ± 20 | 106 ± 14 |
| CNCCC(Oc1cccc2ccccc12)c1cccs1.Cl (configuration not stated) [Duloxetine HCl] | 85.4 | 95.4 | 91.1 | 79.7 | 87.3 ± 6.3 | 106 | 55.9 ± 34 | 70.8 | 112 ± 11 | 66.6 | 30.9 ± 1.8 | 38.5 ± 0.71 | 80.9 ± 9.8 |
| Cc1cn(-c2cc(NC(=O)c3ccc(C)c(Nc4nccc(-c5cccnc5)n4)c3)cc(C(F)(F)F)c2)cn1 [Nilotinib(AMN-107)] | 78.2 | 77.5 | 88 | 75.3 | 105 ± 61 | 79.8 | 90.1 ± 21 | 76.6 | 91.3 ± 13 | 92.1 | 47.83 ± 0.22 | 69.1 ± 7.7 | 75 ± 2.3 |
| Cc1cccc(CN2CCN(C(c3ccccc3)c3ccc(Cl)cc3)CC2)c1.Cl.Cl (configuration not stated) [Meclizine 2HCl] | 136 | 93.4 | 98 | 99.5 | 85.9 ± 7.1 | 57.9 | 74 ± 12 | 67.4 | 52.7 ± 10 | 91.8 | 44 ± 6.2 | 71.6 ± 13 | 45.4 ± 6.8 |
| CC(CCC(=O)O)C1CCC2C3CCC4CC(O)CCC4(C)C3CCC12C (configuration not stated) [Lithocholic Acid] | 89.2 | 96.6 | 92.9 | 91.5 | 65.5 ± 50 | 132 | 95.1 ± 24 | 103 | 84.8 ± 7 | 91.3 | 86.8 ± 6.5 | 37.8 ± 10 | 90.1 ± 6.3 |
| CN1CCCC1CCOC(C)(c1ccccc1)c1ccc(Cl)cc1.O=C(O)C=CC(=O)O (configuration not stated) [Clemastine Fumarate] | 98.5 | 85.8 | 103 | 78.8 | 95.7 ± 30 | 79.3 | 52.8 ± 36 | 69.2 | 136 ± 24 | 74.4 | 36.5 ± 3.4 | 37.8 ± 3 | 104 ± 10 |
| CCOc1cc2ncc(C#N)c(Nc3ccc(OCc4ccccn4)c(Cl)c3)c2cc1NC(=O)C=CCN(C)C [Neratinib (HKI-272)] | 78.4 | 43.9 | 36.4 | 68.9 | 30.1 ± 7.1 | 38.1 | 27.8 ± 11 | 21.3 | 37.6 ± 1.3 | 38.7 | 23.2 ± 2.3 | 49.8 ± 12 | 96.1 ± 1.7 |
| CCCCCCCCCCCCCCCCOP(=O)([O-])OCC[N+](C)(C)C [Miltefosine] | 89.6 | 101 | 85.8 | 92.6 | 98.9 ± 9.1 | 108 | 87.7 ± 30 | 107 | 33.2 ± 0.37 | 82.1 | 77.6 ± 9.7 | 38.2 ± 14 | 58.56 ± 0.43 |
| COc1cc2nccc(Oc3ccc(NC(=O)NC4CC4)c(Cl)c3)c2cc1C(N)=O [Lenvatinib (E7080)] | 89.1 | 56.2 | 83 | 94.1 | 94.2 ± 28 | 70.5 | 79.8 ± 7.3 | 48.6 | 44.8 ± 3.3 | 61.4 | 57.8 ± 6.3 | 64 ± 21 | 48.1 ± 2 |
| COc1nc2ccc(Br)cc2cc1[C@@H](c1ccccc1)[C@@](O)(CCN(C)C)c1cccc2ccccc12 [Bedaquiline fumarate] | 90.7 | 108 | 97.8 | 99.8 | 79.1 ± 18 | 75.7 | 64.5 ± 22 | 80.3 | 116.1 ± 1.1 | 87 | 42.6 ± 0.72 | 48.7 ± 2.1 | 70 ± 2.9 |
| CCc1c(Cl)c(O)c(Cl)c(O)c1C(=O)OC1C(C)OC(OCC2=CC=CCC(O)C(C)=CC(CC)C(OC3OC(C)(C)C(OC(=O)C(C)C)C(O)C3O)C(C)=CC(C)=CCC(C(C)O)OC2=O)C(OC)C1O (configuration not stated) [Fidaxomicin] | 99.3 | 110 | 122 | 102 | 39.9 ± 12 | 65.5 | 28.6 ± 7.5 | 72.7 | 46.3 ± 0.086 | 56.3 | 44.6 ± 6.6 | 40.7 ± 8.9 | 29.3 ± 0.66 |
| CCCCc1oc2ccc(NS(C)(=O)=O)cc2c1C(=O)c1ccc(OCCCN(CCCC)CCCC)cc1 [Dronedarone] | 98.7 | 81.4 | 91.8 | 79.8 | 32.4 ± 2 | 40.7 | 22.2 ± 1.3 | 90.5 | 35.6 ± 0.56 | 32.7 | 29.7 ± 2.9 | 41.3 ± 5.4 | 38.6 ± 2.7 |
| CC1(C)CCC(c2ccc(Cl)cc2)=C(CN2CCN(c3ccc(C(=O)NS(=O)(=O)c4ccc(NC(CCN5CCOCC5)CSc5ccccc5)c(S(=O)(=O)C(F)(F)F)c4)cc3)CC2)C1 (configuration not stated) [ABT-263 (Navitoclax)] | 76.2 | 54.1 | 66.8 | 62.2 | 28 ± 2 | 44.2 | 21.8 ± 3.1 | 47.1 | 33.8 ± 0.76 | 29.6 | 36.5 ± 2.4 | 32.1 ± 4.1 | 35.2 ± 7.7 |
| C=C(c1ccc(C(=O)O)cc1)c1cc2c(cc1C)C(C)(C)CCC2(C)C [Bexarotene] | 106 | 107 | 91.9 | 142 | 60.2 ± 32 | 85.9 | 98.5 ± 3.8 | 100 | 54.3 ± 2.4 | 84.7 | 98 ± 14 | 44.8 ± 14 | 93.8 ± 4.4 |
| CCCCc1oc2ccccc2c1C(=O)c1cc(I)c(OCCN(CC)CC)c(I)c1.Cl [Amiodarone HCl] | 96.6 | 101 | 94.7 | 98.4 | 69.5 ± 16 | 54.7 | 32.8 ± 9.1 | 75 | 36.2 ± 4 | 60 | 40.7 ± 7.3 | 37 ± 6 | 83.1 ± 5.7 |
